# Compound activity as filed in PubChem.
# TrxR1 inh: rat TrxR1 inhibition; Potency, µM (top dose mostly 114 µM), for inactives: at the top dose activity change, negative = inhibition, actives largely listed as inhibitors; 390,000 compounds, 1% hits; O89049; recombinant rTrxR1, NADPH fluorescence consumption, selenite substrate; also: potency is read from the fitted curve at half-maximal effect; nearly all actives have a fitted effect of over 65% in size
# Target sequence (O89049 whole entry, looked up): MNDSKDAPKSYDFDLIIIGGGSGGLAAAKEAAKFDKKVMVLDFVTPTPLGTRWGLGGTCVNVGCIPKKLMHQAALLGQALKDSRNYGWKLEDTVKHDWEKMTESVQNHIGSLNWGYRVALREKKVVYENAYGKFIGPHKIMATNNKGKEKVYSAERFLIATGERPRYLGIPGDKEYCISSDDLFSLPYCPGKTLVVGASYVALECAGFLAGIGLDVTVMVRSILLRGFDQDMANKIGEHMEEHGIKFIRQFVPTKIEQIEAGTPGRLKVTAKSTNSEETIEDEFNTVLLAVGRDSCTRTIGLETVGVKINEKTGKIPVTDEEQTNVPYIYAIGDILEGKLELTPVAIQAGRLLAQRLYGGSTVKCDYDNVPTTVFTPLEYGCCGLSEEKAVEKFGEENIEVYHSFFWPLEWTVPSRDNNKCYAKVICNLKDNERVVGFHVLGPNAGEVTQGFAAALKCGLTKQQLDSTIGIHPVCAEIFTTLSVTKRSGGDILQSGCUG
#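 Rat TrxR1 (90 nM in the dispensed reagent) was pre-reduced with 400 uM NADPH for 5 min at room temperature, then incubated with compound for 15 min. After 400 uM selenite was added, NADPH fluorescence (Ex 340/Em 450 nm) was followed for 8 min.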
# USP1 inh: USP1/UAF1 (human) deubiquitinase inhibition. O94782. recombinant USP1/UAF1, Ub-Rhodamine cleavage fluorescence. Potency, µM (doses to about 57.1 µM), for inactives: top-dose activity change, negative = inhibition, usual class: inhibitors. 390,000 compounds, 0.23% hits. AID 743255; also: potency is read from the fitted curve at half-maximal effect; nearly all actives have a fitted effect of over 60% in size
#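 USP1/UAF1 complex (1 nM) preincubated 15 min at room temperature with compound, then Ub-Rho substrate (150 nM final) added. Kinetic fluorescence at 480/540 nm over 6 reads at 60 s intervals; 50 mM HEPES pH 7.8, 0.5 mM EDTA, 0.1 mg/ml BSA, 1 mM TCEP, 0.01% Tween-20.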
# GALK inh: inhibitors of human galactokinase; Purified GALK, Kinase-Glo residual ATP luminescence; Potency, µM (titrated, usually from 57.5 µM), without a hit: top-dose activity change, negative = inhibition, most hits filed as inhibitors; 270,000 compounds, 0.007% hits; also: potency is read from the fitted curve at half-maximal effect
#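 Kinase-Glo Plus luminescence measured ATP left after a 1 h room-temperature reaction. The reaction used 5 nM GALK, 100 uM galactose and 35 uM ATP at pH 8.0 (20 mM HEPES, 5 mM MgCl2, 60 mM NaCl, 1 mM DTT, 0.01% BSA).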
# TrxR1 substrate: rat thioredoxin reductase 1 substrate activity | O89049 | purified TrxR1 substrate turnover, NADPH consumption readout | Potency, µM (series often up to 114 µM), for inactives: at the highest dose activity change, negative = substrate turnover | 390,000 compounds, 0.01% hits | AID 588456; also: potency is read from the fitted curve at half-maximal effect; nearly all actives have a fitted effect of over 50% in size
#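 Rat TrxR1, dispensed at 90 nM, was prereduced with 400 uM NADPH (final) for 5 min at ~22 deg C, then incubated with compound 15 min before 400 uM selenite. A first-read NADPH fluorescence drop versus no-compound background flagged substrates.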
# Coupling enz: coupling enzyme interference in Giardia aldolase counter-screen | coupling enzyme system counterscreen, AmpLite Red fluorescence | activity change, negative = inhibition, % at 58.2 µM, hits read low | 290,000 compounds, 0.67% hits | AID 2472; in the data active = activity change below about -30%
#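 Final compound at 57.5 uM, incubated 10 min at RT with coupling enzyme reagent (glyceraldehyde-3-phosphate), then 20 min with substrate and AmpLite Red detection. Fluorescence read at 525/598 nm; tests interference with the coupling assay, not aldolase inhibition.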
# * hit, by the source's call; u = inconclusive; x = no result shown; + = active, no number; [ ] = dose if it differs, or a comment. This is a sample that favours compounds with a hit; in the whole collection about 1.5% have one here. Unless noted, calls follow the shape of the dose curve; as a rule, active = well fitted curve in the direction sought with a large enough effect; inconclusive = small, poorly fitted or top-dose-only effect, or another doubt; inactive = no such curve, though single readings can be large; an effect the other way counts as inactive or inconclusive. % is scaled to controls: 0 for no effect and ±100 for the full control effect.
SMILES,TrxR1 inh,USP1 inh,GALK inh,TrxR1 substrate,Coupling enz
COc1nc(C#N)nc(N2CCCCC2)n1,u,x,x,-3%,x
C=Nc1ccc(/C=C/c2ccnc3ccccc23)cc1,8%,x,x,-2%,x
O=C(COC(=O)c1ccc2c(c1[N+](=O)[O-])C(=O)c1ccccc1C2=O)NC1CC1,u,-14%,2%,0%,-33*
Cc1ccc(NC(=S)Nc2cccc3cnccc23)cc1,u,-28%,1%,-1%[57.1 µM],-38*
COc1ccc(C2C(C#N)=C(N)Oc3cc(C)n(Cc4ccco4)c(=O)c32)cc1 (stereo not given),3.2µM*,-14%,1%,1%,-3
Nc1ccc(/C=C/c2nc3ccccc3s2)cc1,16%,x,x,-7%,x
CCCN1CNc2c(c(=O)[nH]c(=S)n2CCc2cccc(C)c2)C1,-2%,x,x,2%,x
Cc1nc(-c2ccccc2)c(-c2ccncc2)o1,x,x,x,x,-1
C=CCn1c(SCC(=O)NCCOC)nc2scc(-c3ccco3)c2c1=O,45µM*,-8%,5%,-2%,-1
O=C(Cc1ccc(OCCC2CCCCC2)cc1)NO,-14%,x,x,-11%,x
Cc1cc(=O)c2c(O)c3c(O)cc(O)c4c5c(O)cc(O)c6c(O)c7c(=O)cc(C)c8c1c2c(c34)c(c65)c78,x,x,x,x,-10
Cc1ccc2[nH]c3c(=O)n(CC(=O)N4CCN(C)CC4)ncc3c2c1,35µM*,-21%,4%,2%,1
CCCOc1ccc(N)cc1N,u,u,-1%,1%[57.1 µM],-66*
CC1CCCCN1C(=O)c1ccc(C(=O)Nc2ccc(F)cc2)cc1 (stereo not given),12%,-21%,x,2%,x
CCc1ccc(OCCCn2c(CCNC(=O)C3CCCCC3)nc3ccccc32)cc1,13%,x,x,13%[0.0914 µM],x
CC(=O)Nc1ccc(N(C(=O)c2cnccn2)C(C(=O)NC2CCCCC2)c2ccc(F)cc2)cc1 (stereo not given),32%[57.1 µM],-16%,0%,11%[57.1 µM],0
N#C/C(=C\Nc1ccc2cn[nH]c2c1)c1nc(-c2ccc(Cl)cc2)cs1,30%[57.1 µM],-21%,-2%,7%[57.1 µM],-35*
FC(F)Oc1ccc(NC(=S)NCc2ccccc2)cc1,1%[57.1 µM],-5%,-2%,-4%,0
COc1ccc(N/C=C2\CCOC2=O)cc1,-18%[57.1 µM],-11%,-5%,-3%[57.1 µM],-2
CC1CCC2C(=O)N3C(CCC(C)C3c3ccc(-c4ccco4)cc3)C(=O)N2C1c1ccc(-c2ccco2)cc1 (stereo not given),x,x,x,x,0
Cc1ccccc1C(=O)N/N=C/c1ccc([N+](=O)[O-])s1,u,-29%,-2%,-12%,3
O=C(CSc1ccccn1)Nc1cccc2ccccc12,15%[57.1 µM],-25%,0%,5%[57.1 µM],-77*
Brc1cc2[nH]cnc2c2ccccc12,8%,u,0%,2%,-39*
Cc1ccc(-c2nc(CS(=O)(=O)CC(=O)NC3CCCCCC3)c(C)o2)cc1,79µM*,-9%,11%,7%,5
Cc1cc(C)n(C(C[N+](=O)[O-])c2ccc(Cl)cc2)n1 (stereo not given),5.6µM*,-17%,-5%,4%,6
SMILES,TrxR1 inh,USP1 inh,GALK inh,TrxR1 substrate,Coupling enz
COc1ccc2nc3ccccc3nc2c1N,-40%,u,0%,7%[57.1 µM],-6
C=CCOC(=O)C1=C(C)N=c2s/c(=C3\C(=O)N(CC(=O)O)c4ccccc43)c(=O)n2C1c1ccc(OC)cc1 (stereo not given),35µM*,-15%,-7%,-11%,5
C=C1C=C(C(F)(F)F)n2ncc(C(=O)NCc3ccc(F)cc3)c2N1,7%,x,x,-3%,x
COC(=O)CSc1nc2sc3c(c2c(=O)n1-c1ccc(C)cc1)CC(C(C)C)OC3 (stereo not given),18%,+,x,3%,x
Cc1ccc(S(=O)(=O)Nc2cc(Br)cc3cccnc23)cc1,7%,x,x,-2%,x
Cn1c(-c2c(N)n(CCc3ccccc3)c3nc4ccccc4nc23)nc2ccccc21,-2%,28µM*,2%,-1%,-3
S=C(Nc1ccc(N2CCOCC2)cc1)Nc1ccc2nc(-c3ccco3)c(-c3ccco3)nc2c1,2.5µM*,25µM*,-3%,-9%,-24
COc1ccc(CNc2nc(N)nc3nc[nH]c23)cc1,7%,x,x,2%,x
Cc1cc2cc(C(c3nnnn3Cc3ccccc3)N3CCc4ccccc43)c(=O)[nH]c2cc1C (stereo not given),7%[57.1 µM],-3%,0%,-4%[57.1 µM],-45*
Cc1ccccc1-n1c(C)nnc1SC(C)C(=O)NCc1ccco1 (stereo not given),7%,x,x,2%,x
CN(C)c1ccc(/C=C/c2cc(Cl)nc3ccccc23)cc1,31%,x,x,2%,x
COc1ccc(C)cc1N(C)C(=O)c1sc2nc3n(c(=O)c2c1C)CCCCC3,79µM*,-16%,x,-4%,x
COc1ccc(OC)c(/C=C2/Sc3ccccc3C2=O)c1,23%[57.1 µM],28µM*,1%,-8%[57.1 µM],-1
c1coc(C2=Nc3cccc4cccc(c34)N2)c1,35µM*,-18%,-2%,-7%,0
CC(=O)c1ccc(NC(=O)c2ccc3nc(-c4ccco4)c(-c4ccco4)nc3c2)cc1,2.5µM*,u,-3%,1%,-30*
CCOC(=O)C1=C(Cc2ccc(F)cc2)C(=O)c2ccccc2C1=O,6.3µM*,-22%,0%,-22%,-57*
CC(=O)C(Sc1nn(C)c(=S)s1)C(=O)Nc1ccccc1 (stereo not given),22µM*,-11%,-2%,4%,3
CCN(CC)c1ccc(NC(=S)NC(=O)C2CCC2)cc1,45µM*,-26%,-2%,8%,x
COc1cc(NCCC(=O)c2cccs2)c(OC)cc1Cl,18µM*,-5%,1%,8%[57.1 µM],1
CCOC(=O)C1CCN(C(c2ccc(OCC)cc2)c2c(O)cc(C)n(CCOC)c2=O)CC1 (stereo not given),25µM*,u,x,-3%[57.1 µM],x
CCCCC(C)/C=C(C)/C=C(\C)C(=O)NC1=CC(O)(/C=C/C=C/C=C/C(=O)NC2=C(O)CCC2=O)C2OC2C1=O (stereo not given),x,x,x,x,2
CCC(=O)OCCNc1cc(Sc2nc3ccccc3[nH]2)c2nonc2c1[N+](=O)[O-],0.28µM*,-5%,-2%,-15%,-2
CCOC(=O)c1c(-c2ccccc2)csc1NC(=O)CSc1nnc(C)s1,-9%,-11%,x,-8%,-8
O=C1NC(c2ccccc2)=C(c2ccccc2)C1=O,-15%,-15%,x,-6%,-7
Cc1ccc(S(=O)(=O)c2nc(Cc3ccccc3)oc2N2CCOCC2)cc1,4.5µM*,-16%,x,9%,x
COc1ccc2nc(Cl)c(C3CC(c4ccco4)=NN3C(=O)CCCC(=O)O)cc2c1 (stereo not given),40µM*,-9%,-2%,4%,1
CN1CCc2cccc3c2[C@H]1Cc1ccc(O)c(O)c1-3,22µM*,-11%,0%,10%,-9
